# Measured values reported in ChEMBL document CHEMBL2218924, “A broad activity screen in support of a chemogenomic map for kinase signalling research and drug discovery” (Biochem J, 2013).
# Legend:
# [1] = biological target: T1, Ephrin type-A receptor 3 (Homo sapiens) (UniProt P29320); settings: at 10 µM
# T1 sequence (whole entry): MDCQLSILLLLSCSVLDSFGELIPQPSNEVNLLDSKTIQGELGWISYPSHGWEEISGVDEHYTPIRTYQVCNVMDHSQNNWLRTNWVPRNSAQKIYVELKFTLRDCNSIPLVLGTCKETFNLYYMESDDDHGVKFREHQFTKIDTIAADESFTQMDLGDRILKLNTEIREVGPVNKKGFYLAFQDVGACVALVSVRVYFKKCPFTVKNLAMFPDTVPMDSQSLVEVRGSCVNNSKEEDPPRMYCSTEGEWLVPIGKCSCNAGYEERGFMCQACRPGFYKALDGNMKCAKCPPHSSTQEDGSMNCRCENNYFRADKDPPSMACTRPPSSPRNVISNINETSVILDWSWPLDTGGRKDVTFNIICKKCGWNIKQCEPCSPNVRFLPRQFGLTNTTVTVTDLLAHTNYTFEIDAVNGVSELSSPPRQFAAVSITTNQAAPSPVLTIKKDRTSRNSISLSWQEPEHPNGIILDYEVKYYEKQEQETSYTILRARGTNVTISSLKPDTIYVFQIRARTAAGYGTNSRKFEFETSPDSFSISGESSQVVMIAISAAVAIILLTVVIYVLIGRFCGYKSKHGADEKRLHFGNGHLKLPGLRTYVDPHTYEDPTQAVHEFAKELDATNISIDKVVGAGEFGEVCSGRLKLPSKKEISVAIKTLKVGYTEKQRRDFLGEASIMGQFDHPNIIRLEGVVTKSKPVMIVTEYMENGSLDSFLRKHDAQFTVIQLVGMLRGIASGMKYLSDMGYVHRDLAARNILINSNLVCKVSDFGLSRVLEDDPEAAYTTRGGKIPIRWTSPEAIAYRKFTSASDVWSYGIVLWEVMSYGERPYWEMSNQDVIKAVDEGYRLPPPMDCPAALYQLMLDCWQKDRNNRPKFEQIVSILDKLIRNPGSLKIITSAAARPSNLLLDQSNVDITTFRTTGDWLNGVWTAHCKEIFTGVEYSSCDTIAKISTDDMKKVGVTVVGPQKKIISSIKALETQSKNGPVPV
# [2] = biological target: Ephrin type-A receptor 4 (Homo sapiens) (UniProt P54764); settings: at 1 µM
# [3] = biological target: Ephrin type-A receptor 4 (Homo sapiens) (UniProt P54764); settings: at 10 µM
# [4] = biological target: Ephrin type-A receptor 5 (Homo sapiens) (UniProt P54756); settings: at 1 µM
# [5] = biological target: Ephrin type-A receptor 5 (Homo sapiens) (UniProt P54756); settings: at 10 µM
# [6] = biological target: Ephrin type-A receptor 7 (Homo sapiens) (UniProt Q15375); settings: at 1 µM
# [7] = biological target: Ephrin type-A receptor 7 (Homo sapiens) (UniProt Q15375); settings: at 10 µM
# [8] = biological target: T2, Ephrin type-A receptor 8 (Homo sapiens) (UniProt P29322); settings: at 1 µM
# T2 sequence (whole entry): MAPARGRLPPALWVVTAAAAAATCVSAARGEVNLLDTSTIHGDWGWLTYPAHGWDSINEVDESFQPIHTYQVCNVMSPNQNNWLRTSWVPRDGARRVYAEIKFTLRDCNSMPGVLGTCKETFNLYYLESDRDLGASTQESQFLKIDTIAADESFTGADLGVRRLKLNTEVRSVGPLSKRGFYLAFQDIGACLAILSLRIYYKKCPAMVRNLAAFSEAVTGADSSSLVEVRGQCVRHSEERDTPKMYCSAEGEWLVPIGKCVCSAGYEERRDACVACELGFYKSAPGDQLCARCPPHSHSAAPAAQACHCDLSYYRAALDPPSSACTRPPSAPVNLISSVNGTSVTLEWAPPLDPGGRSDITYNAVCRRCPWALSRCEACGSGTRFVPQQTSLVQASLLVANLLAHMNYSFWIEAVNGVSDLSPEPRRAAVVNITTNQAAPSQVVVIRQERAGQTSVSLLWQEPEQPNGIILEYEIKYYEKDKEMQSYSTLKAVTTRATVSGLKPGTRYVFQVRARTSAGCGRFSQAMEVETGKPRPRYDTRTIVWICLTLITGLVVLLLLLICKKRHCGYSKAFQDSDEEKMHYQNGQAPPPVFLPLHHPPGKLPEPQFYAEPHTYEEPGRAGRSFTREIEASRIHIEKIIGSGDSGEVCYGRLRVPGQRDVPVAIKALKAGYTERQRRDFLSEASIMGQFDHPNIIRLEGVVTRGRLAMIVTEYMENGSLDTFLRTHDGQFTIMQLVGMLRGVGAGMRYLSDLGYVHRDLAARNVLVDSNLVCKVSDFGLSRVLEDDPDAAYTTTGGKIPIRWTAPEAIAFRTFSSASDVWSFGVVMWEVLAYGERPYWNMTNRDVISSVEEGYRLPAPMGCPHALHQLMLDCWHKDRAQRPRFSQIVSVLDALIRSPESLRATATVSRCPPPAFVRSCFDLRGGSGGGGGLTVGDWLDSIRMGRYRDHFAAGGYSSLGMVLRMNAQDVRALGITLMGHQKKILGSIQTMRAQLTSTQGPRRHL
# [9] = biological target: T2, Ephrin type-A receptor 8 (Homo sapiens); settings: at 10 µM
# [10] = biological target: T3, Ephrin type-B receptor 1 (Homo sapiens) (UniProt P54762); settings: at 1 µM
# T3 sequence (whole entry): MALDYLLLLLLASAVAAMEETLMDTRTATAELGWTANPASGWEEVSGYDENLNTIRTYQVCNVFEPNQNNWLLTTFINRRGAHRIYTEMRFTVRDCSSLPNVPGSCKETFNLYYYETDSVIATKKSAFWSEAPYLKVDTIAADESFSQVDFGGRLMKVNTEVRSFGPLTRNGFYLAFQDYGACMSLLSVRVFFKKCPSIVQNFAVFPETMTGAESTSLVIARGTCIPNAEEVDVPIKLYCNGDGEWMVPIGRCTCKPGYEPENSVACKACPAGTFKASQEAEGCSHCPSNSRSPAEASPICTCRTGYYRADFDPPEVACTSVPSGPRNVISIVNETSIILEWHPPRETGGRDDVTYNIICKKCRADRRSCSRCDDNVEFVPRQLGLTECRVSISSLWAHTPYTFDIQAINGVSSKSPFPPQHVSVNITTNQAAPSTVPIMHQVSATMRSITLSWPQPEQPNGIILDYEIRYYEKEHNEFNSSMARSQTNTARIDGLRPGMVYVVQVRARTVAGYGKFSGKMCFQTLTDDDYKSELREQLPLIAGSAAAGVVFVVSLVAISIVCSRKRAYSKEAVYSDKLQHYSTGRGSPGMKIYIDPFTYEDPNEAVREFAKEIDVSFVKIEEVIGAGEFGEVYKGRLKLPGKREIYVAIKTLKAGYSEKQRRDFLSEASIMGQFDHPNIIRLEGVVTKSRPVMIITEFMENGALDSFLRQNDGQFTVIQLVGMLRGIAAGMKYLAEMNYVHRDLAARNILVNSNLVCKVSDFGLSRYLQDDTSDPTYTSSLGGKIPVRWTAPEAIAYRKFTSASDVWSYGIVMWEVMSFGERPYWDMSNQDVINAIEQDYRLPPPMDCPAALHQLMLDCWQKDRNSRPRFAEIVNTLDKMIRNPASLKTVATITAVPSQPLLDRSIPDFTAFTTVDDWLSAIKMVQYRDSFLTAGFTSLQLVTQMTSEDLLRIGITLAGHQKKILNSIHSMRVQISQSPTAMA
# Chain of Ephrin type-A receptor 4 (Homo sapiens) (P54764 whole entry): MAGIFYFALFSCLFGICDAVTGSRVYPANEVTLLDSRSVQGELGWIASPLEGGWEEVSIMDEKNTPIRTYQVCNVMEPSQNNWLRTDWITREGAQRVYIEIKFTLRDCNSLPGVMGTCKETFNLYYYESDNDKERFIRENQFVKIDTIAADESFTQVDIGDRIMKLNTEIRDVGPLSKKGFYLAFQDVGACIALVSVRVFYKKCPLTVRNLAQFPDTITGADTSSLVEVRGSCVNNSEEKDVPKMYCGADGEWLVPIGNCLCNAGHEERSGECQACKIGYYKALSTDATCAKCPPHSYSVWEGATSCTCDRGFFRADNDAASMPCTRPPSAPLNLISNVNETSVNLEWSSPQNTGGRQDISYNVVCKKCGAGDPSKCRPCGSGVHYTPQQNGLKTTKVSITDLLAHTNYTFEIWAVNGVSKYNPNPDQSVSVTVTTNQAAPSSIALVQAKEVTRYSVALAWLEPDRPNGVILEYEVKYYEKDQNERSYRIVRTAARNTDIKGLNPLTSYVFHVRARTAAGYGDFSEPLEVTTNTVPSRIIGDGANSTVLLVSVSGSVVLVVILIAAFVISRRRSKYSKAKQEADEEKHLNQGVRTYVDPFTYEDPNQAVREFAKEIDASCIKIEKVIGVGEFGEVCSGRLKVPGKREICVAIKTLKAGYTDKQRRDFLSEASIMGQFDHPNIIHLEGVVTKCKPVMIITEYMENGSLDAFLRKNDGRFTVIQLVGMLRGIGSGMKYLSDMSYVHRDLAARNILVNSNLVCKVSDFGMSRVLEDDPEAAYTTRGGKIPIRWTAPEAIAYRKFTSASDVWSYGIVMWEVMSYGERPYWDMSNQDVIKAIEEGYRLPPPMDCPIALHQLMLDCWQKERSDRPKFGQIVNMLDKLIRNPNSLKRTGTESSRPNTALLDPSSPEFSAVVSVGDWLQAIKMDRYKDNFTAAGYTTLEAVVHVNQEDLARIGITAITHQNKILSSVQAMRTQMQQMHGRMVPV
# Chain of Ephrin type-A receptor 5 (Homo sapiens) (P54756 whole entry): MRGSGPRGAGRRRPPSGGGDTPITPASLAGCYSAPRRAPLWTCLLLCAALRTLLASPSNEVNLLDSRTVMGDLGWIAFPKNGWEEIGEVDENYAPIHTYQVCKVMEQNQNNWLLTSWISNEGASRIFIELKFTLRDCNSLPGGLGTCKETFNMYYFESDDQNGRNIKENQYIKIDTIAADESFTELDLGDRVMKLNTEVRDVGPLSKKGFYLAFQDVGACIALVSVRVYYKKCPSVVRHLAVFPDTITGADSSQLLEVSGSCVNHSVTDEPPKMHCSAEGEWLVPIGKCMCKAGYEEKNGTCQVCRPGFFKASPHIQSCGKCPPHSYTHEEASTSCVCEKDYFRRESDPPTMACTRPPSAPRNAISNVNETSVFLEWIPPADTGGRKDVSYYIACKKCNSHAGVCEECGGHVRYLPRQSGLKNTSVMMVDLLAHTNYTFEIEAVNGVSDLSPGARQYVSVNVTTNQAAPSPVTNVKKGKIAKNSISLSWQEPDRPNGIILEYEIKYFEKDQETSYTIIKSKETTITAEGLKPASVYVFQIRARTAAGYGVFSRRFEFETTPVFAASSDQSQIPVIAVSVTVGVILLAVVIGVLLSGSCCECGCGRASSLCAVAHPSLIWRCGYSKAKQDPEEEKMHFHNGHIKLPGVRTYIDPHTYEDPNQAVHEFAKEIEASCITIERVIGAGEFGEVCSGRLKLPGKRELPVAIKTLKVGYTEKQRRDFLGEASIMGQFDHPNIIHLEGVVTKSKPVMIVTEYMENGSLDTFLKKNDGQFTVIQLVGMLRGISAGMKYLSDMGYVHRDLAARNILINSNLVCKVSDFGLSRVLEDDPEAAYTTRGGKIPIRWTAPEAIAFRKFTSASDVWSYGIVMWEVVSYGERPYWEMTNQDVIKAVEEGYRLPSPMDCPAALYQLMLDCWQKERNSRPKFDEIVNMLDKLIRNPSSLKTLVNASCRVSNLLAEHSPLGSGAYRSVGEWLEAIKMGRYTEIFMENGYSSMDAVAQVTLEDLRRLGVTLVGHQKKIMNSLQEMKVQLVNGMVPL
# Chain of Ephrin type-A receptor 7 (Homo sapiens) (Q15375 28-998 limits assumed): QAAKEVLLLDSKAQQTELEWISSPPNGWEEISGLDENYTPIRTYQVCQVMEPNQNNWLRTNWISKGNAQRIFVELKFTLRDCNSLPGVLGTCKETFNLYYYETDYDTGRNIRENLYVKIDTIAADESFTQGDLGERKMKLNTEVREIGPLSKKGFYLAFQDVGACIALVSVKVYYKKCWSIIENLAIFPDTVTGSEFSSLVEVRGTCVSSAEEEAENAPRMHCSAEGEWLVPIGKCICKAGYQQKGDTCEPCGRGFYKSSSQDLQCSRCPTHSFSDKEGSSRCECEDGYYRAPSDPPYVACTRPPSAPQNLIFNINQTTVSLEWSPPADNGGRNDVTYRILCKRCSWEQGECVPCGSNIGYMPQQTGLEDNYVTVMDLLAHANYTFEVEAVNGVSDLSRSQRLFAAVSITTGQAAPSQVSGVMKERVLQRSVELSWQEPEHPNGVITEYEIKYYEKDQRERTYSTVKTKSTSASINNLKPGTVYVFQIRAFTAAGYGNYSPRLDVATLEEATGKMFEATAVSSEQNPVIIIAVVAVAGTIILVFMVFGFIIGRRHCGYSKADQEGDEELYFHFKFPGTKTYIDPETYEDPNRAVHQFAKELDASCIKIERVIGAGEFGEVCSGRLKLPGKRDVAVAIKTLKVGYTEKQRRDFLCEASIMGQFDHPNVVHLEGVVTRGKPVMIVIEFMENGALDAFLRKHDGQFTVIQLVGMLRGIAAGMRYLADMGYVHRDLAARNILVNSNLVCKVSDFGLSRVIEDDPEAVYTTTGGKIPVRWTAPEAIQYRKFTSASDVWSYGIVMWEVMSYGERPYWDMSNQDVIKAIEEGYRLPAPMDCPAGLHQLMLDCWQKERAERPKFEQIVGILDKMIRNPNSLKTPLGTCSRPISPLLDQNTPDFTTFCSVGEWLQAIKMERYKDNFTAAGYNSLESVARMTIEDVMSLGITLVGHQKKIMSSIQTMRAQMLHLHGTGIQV
SMILES,residual activity [1],residual activity [2],residual activity [3],residual activity [4],residual activity [5],residual activity [6],residual activity [7],residual activity [8],residual activity [9],residual activity [10]
Cn1cc(/C=C2\C(=O)Nc3ccc(S(N)(=O)=O)cc32)c2ccccc21,13%,96%,89%,54%,53%,32%,9%,88%,54%,66%
O=C1Nc2cc(Br)ccc2/C1=C1/Nc2ccccc2/C1=N\O,3%,109%,98%,37%,42%,68%,20%,69%,82%,34%
CO[C@H]1C[C@@H]2CC[C@@H](C)[C@@](O)(O2)C(=O)C(=O)N2CCCC[C@H]2C(=O)O[C@H]([C@H](C)C[C@@H]2CC[C@@H](O)[C@H](OC)C2)CC(=O)[C@H](C)/C=C(\C)[C@@H](O)[C@@H](OC)C(=O)[C@H](C)C[C@H](C)/C=C/C=C/C=C/1C,129%,104%,100%,112%,116%,100%,92%,96%,119%,101%
c1ccc2c(-c3ccncc3)c[nH]c2c1,92%,109%,98%,102%,111%,99%,84%,96%,92%,108%
Nc1cccc(-c2cc3c(Oc4cccc(O)c4)ncnc3[nH]2)c1,0%,48%,4%,24%,2%,64%,15%,30%,6%,7%
Cc1ccc(S(=O)(=O)/C=C/C#N)cc1,105%,106%,110%,107%,101%,94%,96%,94%,102%,93%
O=C(Nc1cccc(Nc2cc(Nc3cccc(C(F)(F)F)c3)ncn2)c1)C1CC1,114%,113%,103%,98%,87%,95%,86%,98%,90%,98%
COc1cc2ncnc(Nc3ccc(O)c(Br)c3)c2cc1OC,20%,89%,41%,74%,21%,34%,7%,70%,28%,62%
NC(=O)c1ccc2[nH]c(-c3ccc(Oc4ccc(Cl)cc4)cc3)nc2c1,111%,112%,104%,114%,103%,94%,81%,94%,96%,95%
O=C1NC(=O)/C(=C/c2ccc3c(c2)OC(F)(F)O3)S1,93%,116%,105%,115%,103%,89%,102%,111%,99%,115%
CO[C@H]1[C@@H](OC)C[C@H](C)[C@@H](OC)C2=CC(=O)C=C(NC(=O)/C(C)=C/C=C/[C@H](OC)[C@@H](OC(N)=O)/C(C)=C/[C@@H]1C)C2=O,85%,110%,112%,107%,95%,95%,96%,96%,105%,109%
O=C1NC(=O)c2cc(Nc3ccc(F)cc3)c(Nc3ccc(F)cc3)cc21,76%,100%,83%,93%,71%,74%,21%,87%,56%,82%
CC(C)n1cnc2/c(=N/c3cccc(Cl)c3)nc(NCCO)[nH]c21,54%,110%,75%,102%,43%,83%,43%,97%,77%,81%
CO[C@@H]1[C@H](N(C)C(=O)c2ccccc2)C[C@H]2O[C@]1(C)n1c3ccccc3c3c4c(c5c6ccccc6n2c5c31)C(=O)NC4,99%,103%,90%,97%,86%,94%,70%,94%,97%,–
Cc1nc2cc3nc(-c4cccs4)cnc3cc2n1C,94%,115%,96%,107%,114%,104%,90%,111%,96%,103%
O=C1Nc2ccc(Br)cc2/C1=C\c1cc2c([nH]1)CCCC2,–,106%,103%,110%,–,–,–,–,101%,101%
O=C(O)c1ccc2c3c1cccc3c(=O)n1c3ccccc3nc21,91%,106%,104%,102%,100%,104%,88%,103%,93%,107%
CC(=O)c1ccc(N2CCOCC2)cc1O,94%,–,104%,–,101%,101%,90%,100%,93%,93%
N#CCCc1ccc2c(c1)-c1[nH]c3ccc([N+](=O)[O-])cc3c1CC(=O)N2,43%,–,–,–,–,79%,56%,77%,69%,–
COc1ccc(C(=O)Nc2sc3c(c2C(N)=O)CCCC3)cc1OC,89%,112%,95%,94%,108%,92%,87%,107%,85%,83%
COc1ccc(S(=O)(=O)N(CCO)c2ccccc2CN(C)C/C=C/c2ccc(Cl)cc2)cc1,83%,103%,97%,124%,112%,96%,96%,98%,88%,103%
